The structures appear in SMILES notation. The whole screen tested about 220,000 compounds, of which about 2,000 (0.91%) were called active. Inconclusive results (about 2%) are left out. A selection follows. Measured potencies and affinities stand elsewhere. Unmarked numbers belong to inactive results. Rule as the data show it: inconclusive = inhibition above about 80% without an active follow-up result; inactive = below that; test concentration not stated here.

This assay in a line: M. tuberculosis H37Rv growth inhibitors, H37Rv strain (AID 1626).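 Also: bacteria incubated seven days before Alamar blue readout; 0% = bacteria only wells and 100% = bacteria with antibiotic wells.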 Particulars: active compounds read high, concentration not given here.
As to `c1ccc(-c2cnc(SCCN3CCOCC3)n2CC2CCCO2)cc1` (configuration not stated), the inhibition was 4.09%. Regarding `CCN(CC)C(=O)C(=O)c1cccn1-c1c(Cl)cccc1C#N`, the inhibition was -1.07%. Take `NC(=O)c1cn(-c2ccccc2)nc1-c1cccnc1`: the inhibition is -9.42%. As to `CC1CC(=O)N(CC(=O)NCc2ccco2)c2ccccc2S1` (configuration not stated), the inhibition is -7.83%. Consider `O=C(CCc1nnc(CCc2c[nH]c3ccccc23)o1)NC1CCC1`, for which the inhibition was -2.04%. As for `COc1ccc(NC(=O)c2ccccc2[N+](=O)[O-])cc1`, the inhibition was -5.35%. To `Cc1c(C(=O)NCCCn2ccnc2)oc2ccccc12` belongs 3%.

With `CCc1ccc(/C=N/NC(=O)c2cc(C)on2)s1`, the inhibition was 4.86%.

In the case of `CC(C)CCNC(=O)CCSCCC(=O)NCCC(C)C`, the inhibition was -5.9%.

As for `COc1ccc(C(=O)C2CCCN(Cc3cccc(C)n3)C2)c(OC)c1` (configuration not stated), the inhibition was -9.04%. Take `COc1cccc(C(=O)C2CCCN(Cc3cccc(C)n3)C2)c1` (configuration not stated): the inhibition is 6.54%. With `Cc1cccc(CN2CCCC(C(=O)c3ccc4c(c3)OCO4)C2)n1` (configuration not stated), the inhibition was 9.77%. In the case of `COc1ccc(C(=O)C2CCCN(Cc3cnc(C)s3)C2)c(OC)c1` (configuration not stated) it was 1.52%; in that of `COc1ccc(C(=O)C2CCCN(Cc3cnc(C)s3)C2)cc1OC` (configuration not stated), -7.69%; in that of `COc1c(C)cc(C(=O)C2CCCN(Cc3ccccn3)C2)cc1C` (configuration not stated), 52.1%. Take `Cc1cccc(-n2ncc3c(Nc4ccc(F)cc4)ncnc32)c1`: the inhibition was 8.29%. Take `COc1ccc(N2C(=O)c3ccccc3S2(=O)=O)cc1`: the inhibition was -3.28%.

Regarding `COc1ccc(CN2CN=C(Nc3nc4ccccc4s3)NC2)cc1`, the inhibition is -0.93%. With `CCNC(=S)N/N=C/c1ccc(OCCOc2ccccc2C)cc1`, the inhibition was -4.17%. In the case of `COC(=O)c1ccc(CNC(=O)COc2ccccc2Br)o1` it was 5.3%; in that of `CC[n+]1ccccc1/C=C/Nc1ccccc1`, -7.49%. On to `O=C(CSc1nccc(=O)[nH]1)Nc1ccc2c(c1)OCCO2`, for which the inhibition was 31.1%.

Take `O=C(CSc1nccc(=O)[nH]1)Nc1ccc(F)c(Cl)c1`: the inhibition was -0.08%. To `S=c1[nH]nc(-c2ccncc2)n1/N=C/C(Cl)=C\c1ccccc1` belongs 6.36%; to `COc1cc(CNc2ncn[nH]2)ccc1OCc1cccc(C)c1`, 5.16%; to `COc1ccc(O)c(C(=O)c2cnc3c(c2)CN(C)C(=O)N3)c1`, -1.06%.

On to `CC1(C)CC(NC(=O)c2ccccn2)CC(C)(C)N1O`, for which the inhibition was 1.26%. Take `S=C1NCCNC(=S)NCCOCCOCCOCCN1`: the inhibition is -1.99%.

Consider `Cc1cc(NCCCn2ccnc2)n2ncc(-c3ccccc3)c2n1`, for which the inhibition is 18.5%.

Take `Cc1cc(NCCCN2CCOCC2)n2ncc(-c3ccccc3)c2n1`: the inhibition was 7.39%. To `CC(C)(C)c1cc(-n2ccnc2)n2ncc(-c3ccc(Cl)cc3)c2n1` belongs 6.96%; to `Clc1ccc(-n2ncc3c(NCCCn4ccnc4)ncnc32)cc1`, -5.48%; to `COC(=O)c1cc(Br)c(=O)n(CCC2=CCCCC2)c1`, -7.27%. In the case of `O=C(NC(=S)Nc1ccc(CN2CCOCC2)cc1)c1ccco1` it was -0.41%; in that of `COc1ccc(-c2[nH]ncc2CN2CCC(N3CCSCC3)CC2)c(F)c1`, -0.36%; in that of `Cc1ccc(-c2nn(-c3ccccc3)cc2/C=N/NC(=O)c2ccc(Br)o2)cc1`, 0.66%. In the case of `Clc1ccc(Cl)c(OCCCCNCc2ccccc2)c1` it was 11.2%; in that of `Clc1cc(Br)ccc1OCCCNCc1ccccc1`, 23%.

On to `Cc1ccc(C)c(OCCCC(=O)Nc2ccc(N3CCOCC3)cc2)c1`, for which the inhibition was -9.52%. Consider `Cn1c(SCC(=O)N2CCOCC2)nnc1-c1cnccn1`, for which the inhibition was -10.3%. To `CCCCOc1ccc(C(=O)Nc2cc(C)c(OCC(=O)N3CCOCC3)c(C)c2)cc1` belongs -1.36%; to `CCC(C)[C@H](N)c1nnc(SCC(=O)c2ccc(Cl)cc2)o1` (some centres not stated), -1.21%; to `Cn1c(SCCCC(=O)c2ccc(F)cc2)nnc1-c1ccncc1`, 5.49%. To `CC1=C(CCN2CCN(C(C)C)C(CCO)C2)C(C)(C)CCC1` (configuration not stated) belongs 1.16%; to `CC1=C(CCN2CCN(C3CCCC3)C(CCO)C2)C(C)(C)CCC1` (configuration not stated), 3.37%; to `CC1(C)Oc2ccc3ccc(=O)oc3c2/C(=C/Nc2ccccn2)C1=O`, -6.19%. In the case of `COc1ccc(OC)c(CCNC(=O)C(=O)Nc2ccc3nc4n(c(=O)c3c2)CCCCC4)c1` it was 9.2%; in that of `COc1ccc(-c2csc(/C(C#N)=C/Nc3ccc4c(c3)OCCO4)n2)cc1`, 5.83%; in that of `CCN(CC)CCOC(=O)c1cccc(OC)c1`, -3.6%. `COc1cccc(-c2csc(/C(C#N)=C/Nc3cc4oc5ccccc5c4cc3OC)n2)c1`: the inhibition is 6.75%. For the compound `N#C/C(=C\Nc1ccc2c(c1)OCCO2)c1nc(-c2ccccc2)cs1`, the inhibition is -0.56%. Turning to `Cc1ccc(-c2csc(/C(C#N)=C/Nc3ccc4c(c3)OCCO4)n2)cc1`, the inhibition is -3.12%. To `COc1cc2c(cc1N/C=C(\C#N)c1nc(-c3ccc(F)cc3)cs1)oc1ccccc12` belongs 5.47%; to `Cn1c(=O)c2c(ncn2CC(=O)OCC(=O)NCc2ccc(Cl)cc2)n(C)c1=O`, -4.25%. To `CCOC(=O)CSC(CC)C(=O)Nc1nnc(CC)s1` (configuration not stated) belongs 8.43%. As for `Cc1cc(Cl)ccc1N(CC(=O)NCc1ccc2c(c1)OCO2)S(C)(=O)=O`, the inhibition was -3.37%. Take `O=C(CCC(=O)c1cccs1)OCc1nc2ccccc2s1`: the inhibition was -8.64%. Consider `CC[C@@H](CO)C1CC2NC3CC4(c5ccccc5N(C)[C@@H]24)C(O)C31` (some centres not stated), for which the inhibition is -2.7%. As to `COc1ccc(/C=N/N2C(=O)c3ccccc3C2=O)cc1`, the inhibition is 1.55%. As for `CCCCCC(=O)Nc1nc(C)c(-c2csc(Nc3ccccc3OC)n2)s1`, the inhibition is 3.41%. On to `CCCCC(=O)Nc1nc(C)c(-c2csc(Nc3ccccc3OC)n2)s1`, for which the inhibition was 6.85%. As to `CCN(CC)CCCN1C(=O)C(O)=C(C(=O)c2cc3ccccc3o2)C1c1ccccn1` (configuration not stated), the inhibition is -1.65%.

For the origin of these results see PubChem BioAssay AID1626 (SRMLSC, 2009).
